One sequence from PMC7862700, “An all-to-all approach to the identification of sequence-specific readers for epigenetic DNA modifications on cytosine” can be followed below.

What all share (test): DAPPL (digital affinity profiling via proximity ligation, sequencing); 10 mM Tris-HCl pH 7.5, 50 mM NaCl, 1 mM DTT, 4% glycerol, room temperature, 30 min; GST-TFs on glutathione beads, 16-mer random dsDNA library, 0.1% formaldehyde crosslink after washing; high values mean tight binding
One assay concerns the target T1, FLI1 (Homo sapiens, UniProt Q01543 1-452).
T1 sequence: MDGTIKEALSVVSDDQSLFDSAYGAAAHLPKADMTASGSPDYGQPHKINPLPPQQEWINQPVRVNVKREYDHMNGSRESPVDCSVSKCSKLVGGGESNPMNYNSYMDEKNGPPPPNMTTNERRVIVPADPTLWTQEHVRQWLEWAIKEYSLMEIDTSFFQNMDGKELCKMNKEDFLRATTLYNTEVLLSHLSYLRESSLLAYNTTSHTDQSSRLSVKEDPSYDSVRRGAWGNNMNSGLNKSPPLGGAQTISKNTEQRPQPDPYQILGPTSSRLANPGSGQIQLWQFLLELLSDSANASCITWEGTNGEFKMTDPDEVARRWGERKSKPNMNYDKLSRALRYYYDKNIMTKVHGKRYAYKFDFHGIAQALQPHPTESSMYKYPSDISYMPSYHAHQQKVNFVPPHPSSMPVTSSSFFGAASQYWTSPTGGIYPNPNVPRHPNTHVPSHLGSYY
Particulars: protein: recombinant; tags: N-terminal GST; dsDNA, one strand shown. Put shortly:
(§1)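 Pools of DNA-barcoded human transcription factors, expressed in yeast as GST fusions on glutathione beads and combined with a tag-only sample, were incubated with 200 nmole of a 16-mer random double-stranded DNA library. Incubation took 30 min at room temperature in Tris/NaCl/DTT/glycerol buffer and was followed by washing, 0.1% formaldehyde crosslinking, proximity ligation (BsaI/T4 ligase, 1 h, 37 °C), PCR amplification and sequencing on an Illumina NextSeq500. Binding signal is the ratio of a hexamer's read frequency for a factor to its frequency for the tag-only sample.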

In another assay the target is T2, ELK1 (Homo sapiens, UniProt P19419 1-428).
T2 sequence: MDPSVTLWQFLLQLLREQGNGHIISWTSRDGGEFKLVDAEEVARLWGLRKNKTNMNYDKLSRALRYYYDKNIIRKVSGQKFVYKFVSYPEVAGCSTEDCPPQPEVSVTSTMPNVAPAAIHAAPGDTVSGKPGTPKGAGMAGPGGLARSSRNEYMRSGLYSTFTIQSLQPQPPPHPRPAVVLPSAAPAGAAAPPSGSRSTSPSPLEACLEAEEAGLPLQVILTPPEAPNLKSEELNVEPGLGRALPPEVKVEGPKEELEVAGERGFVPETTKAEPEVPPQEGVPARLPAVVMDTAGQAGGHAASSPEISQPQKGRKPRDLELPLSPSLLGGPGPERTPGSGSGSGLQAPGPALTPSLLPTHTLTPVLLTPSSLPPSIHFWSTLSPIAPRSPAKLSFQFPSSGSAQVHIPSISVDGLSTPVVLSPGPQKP
Particulars: protein: recombinant; tags: N-terminal GST; dsDNA, one strand shown. Put shortly:
as §1

The target of a further assay is T3, GABPA (Homo sapiens, UniProt Q06546 1-454).
T3 sequence: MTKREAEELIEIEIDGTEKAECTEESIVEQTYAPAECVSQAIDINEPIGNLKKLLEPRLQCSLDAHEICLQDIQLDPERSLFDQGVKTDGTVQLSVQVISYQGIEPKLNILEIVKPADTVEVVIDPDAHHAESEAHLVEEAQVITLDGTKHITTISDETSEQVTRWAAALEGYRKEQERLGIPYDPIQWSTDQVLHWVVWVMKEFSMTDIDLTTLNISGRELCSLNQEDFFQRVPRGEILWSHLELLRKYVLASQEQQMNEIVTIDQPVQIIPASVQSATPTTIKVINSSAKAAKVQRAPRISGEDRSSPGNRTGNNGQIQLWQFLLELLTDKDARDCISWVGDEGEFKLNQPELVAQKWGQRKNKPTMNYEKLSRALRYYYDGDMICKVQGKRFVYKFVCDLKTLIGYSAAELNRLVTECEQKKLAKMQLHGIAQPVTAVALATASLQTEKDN
Particulars: protein: recombinant; tags: N-terminal GST; dsDNA, one strand shown. Put shortly: as §1

For the next assay, the target named is ELF1 (Homo sapiens, UniProt P32519 1-619). The note with it: protein: recombinant; tags: N-terminal GST; dsDNA, one strand shown. In outline: as §1
Sequence of ELF1 (P32519 whole entry): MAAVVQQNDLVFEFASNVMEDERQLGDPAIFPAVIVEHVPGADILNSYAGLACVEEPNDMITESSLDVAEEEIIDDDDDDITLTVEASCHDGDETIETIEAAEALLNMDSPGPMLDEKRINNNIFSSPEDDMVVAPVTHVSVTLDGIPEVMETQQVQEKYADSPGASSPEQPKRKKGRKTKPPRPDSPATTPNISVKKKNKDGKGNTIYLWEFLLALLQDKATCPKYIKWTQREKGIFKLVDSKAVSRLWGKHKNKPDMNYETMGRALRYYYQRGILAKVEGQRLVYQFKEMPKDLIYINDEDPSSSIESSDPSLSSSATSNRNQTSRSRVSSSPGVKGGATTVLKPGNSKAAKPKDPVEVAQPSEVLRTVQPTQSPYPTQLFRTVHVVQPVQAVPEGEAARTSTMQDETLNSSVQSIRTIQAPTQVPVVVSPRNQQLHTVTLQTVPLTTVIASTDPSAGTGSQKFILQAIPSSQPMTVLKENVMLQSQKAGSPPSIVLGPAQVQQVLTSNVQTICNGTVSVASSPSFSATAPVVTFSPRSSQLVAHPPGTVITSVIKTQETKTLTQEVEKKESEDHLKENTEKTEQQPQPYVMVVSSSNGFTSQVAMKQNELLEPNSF
Another assay has as its target T4, EHF (Homo sapiens, UniProt Q9NZC4 1-300).
T4 sequence: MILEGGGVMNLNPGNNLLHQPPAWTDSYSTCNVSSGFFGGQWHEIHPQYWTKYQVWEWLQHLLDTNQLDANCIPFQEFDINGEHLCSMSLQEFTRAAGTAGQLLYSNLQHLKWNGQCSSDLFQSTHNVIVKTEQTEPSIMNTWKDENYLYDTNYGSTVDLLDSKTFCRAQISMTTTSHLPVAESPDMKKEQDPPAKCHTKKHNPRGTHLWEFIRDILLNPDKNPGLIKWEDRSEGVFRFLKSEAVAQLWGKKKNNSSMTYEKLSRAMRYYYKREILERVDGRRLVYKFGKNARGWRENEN
The note with it: protein: recombinant; tags: N-terminal GST; dsDNA, one strand shown. Put shortly:
as §1

In another assay the target is SPI1 (Homo sapiens, UniProt P17947 1-270). Particulars: protein: recombinant; tags: N-terminal GST; dsDNA, one strand shown. In outline:
as §1

In a further assay the target is T5, ELK3 (Homo sapiens, UniProt P41970 1-407).
T5 sequence: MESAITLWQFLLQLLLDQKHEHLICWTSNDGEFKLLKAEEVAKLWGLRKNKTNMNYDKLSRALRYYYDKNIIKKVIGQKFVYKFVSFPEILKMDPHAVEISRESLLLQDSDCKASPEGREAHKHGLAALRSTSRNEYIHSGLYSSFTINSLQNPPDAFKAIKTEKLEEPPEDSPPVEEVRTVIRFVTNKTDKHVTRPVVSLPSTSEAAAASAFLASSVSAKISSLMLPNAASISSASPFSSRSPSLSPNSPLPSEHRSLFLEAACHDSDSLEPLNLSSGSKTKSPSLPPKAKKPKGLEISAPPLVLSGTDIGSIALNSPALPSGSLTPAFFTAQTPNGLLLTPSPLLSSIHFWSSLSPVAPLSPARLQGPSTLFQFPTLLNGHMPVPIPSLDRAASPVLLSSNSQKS
The note with it: protein: recombinant; tags: N-terminal GST; dsDNA, one strand shown. In outline: as §1

Another assay deals with ETV5 (Homo sapiens, UniProt P41161 1-510). Particulars: protein: recombinant; tags: N-terminal GST; dsDNA, one strand shown. In outline: as §1
Sequence of ETV5 (P41161 whole entry): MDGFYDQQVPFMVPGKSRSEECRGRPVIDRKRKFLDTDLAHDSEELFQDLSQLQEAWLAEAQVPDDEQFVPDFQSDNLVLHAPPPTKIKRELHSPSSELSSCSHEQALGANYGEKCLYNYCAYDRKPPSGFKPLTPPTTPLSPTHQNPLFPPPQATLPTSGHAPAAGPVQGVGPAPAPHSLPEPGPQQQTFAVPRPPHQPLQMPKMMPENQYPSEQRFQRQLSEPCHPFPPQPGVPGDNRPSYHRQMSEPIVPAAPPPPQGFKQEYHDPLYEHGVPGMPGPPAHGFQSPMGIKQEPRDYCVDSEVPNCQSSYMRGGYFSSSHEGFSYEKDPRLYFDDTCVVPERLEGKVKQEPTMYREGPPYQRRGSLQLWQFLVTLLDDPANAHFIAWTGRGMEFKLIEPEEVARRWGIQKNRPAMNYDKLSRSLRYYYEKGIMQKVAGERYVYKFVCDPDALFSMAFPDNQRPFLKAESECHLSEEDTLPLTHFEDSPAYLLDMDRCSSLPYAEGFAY
For the next assay, the target named is HSF1 (Homo sapiens, UniProt Q00613 1-529). Particulars: protein: recombinant; tags: N-terminal GST; chain copies: 3; dsDNA, one strand shown. Put shortly: as §1
Sequence of HSF1 (Q00613 whole entry): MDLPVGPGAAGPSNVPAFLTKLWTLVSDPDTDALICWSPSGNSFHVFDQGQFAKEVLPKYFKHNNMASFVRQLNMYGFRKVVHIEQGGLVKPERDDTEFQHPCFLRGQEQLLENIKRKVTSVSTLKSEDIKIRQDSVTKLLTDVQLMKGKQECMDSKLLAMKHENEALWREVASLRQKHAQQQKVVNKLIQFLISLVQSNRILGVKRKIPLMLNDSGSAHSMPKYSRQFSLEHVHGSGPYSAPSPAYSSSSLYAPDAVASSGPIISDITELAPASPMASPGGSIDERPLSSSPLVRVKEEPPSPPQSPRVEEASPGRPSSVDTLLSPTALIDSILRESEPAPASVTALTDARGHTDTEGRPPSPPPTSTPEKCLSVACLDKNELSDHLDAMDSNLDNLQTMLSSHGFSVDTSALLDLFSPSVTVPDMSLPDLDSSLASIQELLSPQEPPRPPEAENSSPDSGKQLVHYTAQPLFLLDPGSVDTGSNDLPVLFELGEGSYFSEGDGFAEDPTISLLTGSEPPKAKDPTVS
The next assay has as its target T6, SPIC (Homo sapiens, UniProt Q8N5J4 1-248).
T6 sequence: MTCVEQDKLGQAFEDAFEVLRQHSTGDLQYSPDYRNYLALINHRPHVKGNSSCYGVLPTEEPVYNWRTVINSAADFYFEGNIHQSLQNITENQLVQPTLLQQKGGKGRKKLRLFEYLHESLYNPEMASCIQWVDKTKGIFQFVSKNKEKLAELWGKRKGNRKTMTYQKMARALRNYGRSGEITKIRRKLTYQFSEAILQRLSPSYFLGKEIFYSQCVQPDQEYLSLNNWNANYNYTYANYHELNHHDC
The note with it: protein: recombinant; tags: N-terminal GST; dsDNA, one strand shown. In outline:
as §1

In the next assay the target is ELF4 (Homo sapiens, UniProt Q99607 1-663). Particulars: protein: recombinant; tags: N-terminal GST; dsDNA, one strand shown. Put shortly:
as §1

The target of a further assay is T7, ELK4 (Homo sapiens, UniProt P28324-2 1-405).
T7 sequence: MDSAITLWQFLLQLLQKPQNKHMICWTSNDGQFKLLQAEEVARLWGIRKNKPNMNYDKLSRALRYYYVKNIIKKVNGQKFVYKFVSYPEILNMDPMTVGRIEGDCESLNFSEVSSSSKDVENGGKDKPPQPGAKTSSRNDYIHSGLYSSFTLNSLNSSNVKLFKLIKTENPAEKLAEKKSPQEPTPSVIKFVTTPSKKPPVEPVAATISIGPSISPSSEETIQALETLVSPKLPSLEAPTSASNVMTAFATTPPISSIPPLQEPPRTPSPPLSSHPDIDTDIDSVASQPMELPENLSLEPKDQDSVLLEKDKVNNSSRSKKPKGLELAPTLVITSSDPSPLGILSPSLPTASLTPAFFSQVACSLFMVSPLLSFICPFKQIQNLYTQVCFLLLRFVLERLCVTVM
The note with it: protein: recombinant; tags: N-terminal GST; dsDNA, one strand shown. Put shortly:
as §1

The target of a further assay is T8, ETV2 (Homo sapiens, UniProt O00321 1-342).
T8 sequence: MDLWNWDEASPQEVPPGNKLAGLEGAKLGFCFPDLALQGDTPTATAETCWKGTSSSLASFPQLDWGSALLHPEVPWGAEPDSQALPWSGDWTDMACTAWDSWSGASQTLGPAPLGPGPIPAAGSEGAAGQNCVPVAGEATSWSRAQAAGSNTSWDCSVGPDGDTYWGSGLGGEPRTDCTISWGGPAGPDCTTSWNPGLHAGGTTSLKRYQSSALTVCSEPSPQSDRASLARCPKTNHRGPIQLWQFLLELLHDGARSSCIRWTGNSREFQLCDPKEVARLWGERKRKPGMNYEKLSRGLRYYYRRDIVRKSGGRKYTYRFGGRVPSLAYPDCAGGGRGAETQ
Particulars: protein: recombinant; tags: N-terminal GST; dsDNA, one strand shown. Put shortly: as §1

The target in another assay is T9, ELF3 (Homo sapiens, UniProt P78545 1-371).
T9 sequence: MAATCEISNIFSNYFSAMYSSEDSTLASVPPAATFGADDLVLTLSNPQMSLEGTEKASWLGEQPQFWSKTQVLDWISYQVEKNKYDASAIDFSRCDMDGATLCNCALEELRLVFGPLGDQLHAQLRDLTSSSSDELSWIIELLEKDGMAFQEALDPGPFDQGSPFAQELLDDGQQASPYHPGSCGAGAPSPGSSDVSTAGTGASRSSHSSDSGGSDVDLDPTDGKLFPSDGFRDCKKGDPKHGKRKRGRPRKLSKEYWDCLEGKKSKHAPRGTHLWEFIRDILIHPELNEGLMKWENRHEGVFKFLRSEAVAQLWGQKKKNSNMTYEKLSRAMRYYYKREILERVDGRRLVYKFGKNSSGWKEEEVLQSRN
The note with it: protein: recombinant; tags: N-terminal GST; dsDNA, one strand shown. In outline: as §1

The target in another assay is CRX (Homo sapiens, UniProt O43186 1-299). The note with it: protein: recombinant; tags: N-terminal GST; dsDNA, one strand shown. In outline:
as §1

Sequence of ELF4 (Q99607 whole entry): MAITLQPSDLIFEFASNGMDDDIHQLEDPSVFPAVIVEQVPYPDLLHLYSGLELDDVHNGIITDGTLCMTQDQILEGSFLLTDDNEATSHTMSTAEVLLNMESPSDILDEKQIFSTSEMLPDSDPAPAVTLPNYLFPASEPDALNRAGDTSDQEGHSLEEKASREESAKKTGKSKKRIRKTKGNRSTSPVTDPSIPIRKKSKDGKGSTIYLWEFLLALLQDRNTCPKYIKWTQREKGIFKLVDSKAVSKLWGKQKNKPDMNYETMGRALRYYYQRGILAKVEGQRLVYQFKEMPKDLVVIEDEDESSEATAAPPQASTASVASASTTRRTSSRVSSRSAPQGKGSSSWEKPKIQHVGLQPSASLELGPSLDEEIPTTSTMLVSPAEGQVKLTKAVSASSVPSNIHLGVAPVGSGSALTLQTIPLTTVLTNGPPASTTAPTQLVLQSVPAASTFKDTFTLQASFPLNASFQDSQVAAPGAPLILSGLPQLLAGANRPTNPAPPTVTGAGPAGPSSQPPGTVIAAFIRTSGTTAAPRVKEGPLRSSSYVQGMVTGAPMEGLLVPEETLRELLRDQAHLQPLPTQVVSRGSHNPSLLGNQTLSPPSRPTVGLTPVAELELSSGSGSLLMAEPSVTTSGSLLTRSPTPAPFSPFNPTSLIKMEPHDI
Sequence of CRX (O43186 whole entry): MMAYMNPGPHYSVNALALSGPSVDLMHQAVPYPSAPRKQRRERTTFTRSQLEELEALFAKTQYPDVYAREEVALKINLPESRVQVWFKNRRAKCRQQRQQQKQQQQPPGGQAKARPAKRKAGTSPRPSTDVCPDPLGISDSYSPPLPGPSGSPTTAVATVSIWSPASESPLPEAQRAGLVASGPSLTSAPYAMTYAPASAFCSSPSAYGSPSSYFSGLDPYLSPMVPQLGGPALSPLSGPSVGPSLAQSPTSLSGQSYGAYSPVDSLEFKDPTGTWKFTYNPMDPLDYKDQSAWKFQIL

As to TGATCA, the binding signal is 1.04 fold enrichment (6-mer frequency, TF over GST control) with FLI1; 1.05 fold enrichment (6-mer frequency, TF over GST control) with ELK1; 1.03 fold enrichment (6-mer frequency, TF over GST control) in the assay with GABPA; 1.07 fold enrichment (6-mer frequency, TF over GST control) with ELF1; 1.08 fold enrichment (6-mer frequency, TF over GST control) with EHF; 1.02 fold enrichment (6-mer frequency, TF over GST control) with SPI1. Further, the binding signal in the assay with ELK3 was 1.18 fold enrichment (6-mer frequency, TF over GST control); in the assay with ETV5, 1.02 fold enrichment (6-mer frequency, TF over GST control); in the assay with HSF1, 1.08 fold enrichment (6-mer frequency, TF over GST control); with SPIC, 1.16 fold enrichment (6-mer frequency, TF over GST control); with ELF4, 1.1 fold enrichment (6-mer frequency, TF over GST control); with ELK4, 1.02 fold enrichment (6-mer frequency, TF over GST control). For the same sequence, the binding signal in the assay with ETV2 is 1.1 fold enrichment (6-mer frequency, TF over GST control); with ELF3, 1.03 fold enrichment (6-mer frequency, TF over GST control); with CRX, 1.18 fold enrichment (6-mer frequency, TF over GST control).
